Drawing on PubChem BioAssay AID1347156 (National Center for Advancing Translational Sciences (NCATS), 2019), this text covers Potency for 21 molecules.

Each structure is given as a SMILES string. Records with an inconclusive call do not appear. Activity calls are given as the source filed them. The call rests on the fitted dose curve; in most records, active means well fitted cell-killing curve with a large enough effect; inconclusive means small, poorly fitted or top-dose-only effect; inactive means flat fitted curve, though single readings scatter.
Potency means the concentration at half of the fitted maximal effect.

The assay is described as follows: DAPI mCherry counterscreen qHTS for Zika virus inhibitors. Further: nearly all actives have a fitted effect of over 55% in size. The following applies: Vero cells, DAPI nuclear count cytotoxicity, imaging 48-72 h, infected with Zika reporter virus, MOI 1; series mostly up to 32.6 µM. Summed up:
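Imaging read-out after fixation and Hoechst nuclear staining: percent infection from mCherry-positive cells (above 3 SD of negative controls) and nuclear counts. Setup: Vero cells pre-plated overnight, compound added, infected with ZIKV-mCherry (MOI 1), 48-72 hrs, 37 degrees C.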
For orientation: Counterscreens check selectivity or assay interference.
For `CCS(=O)(=O)c1cccc(C(=O)Nc2ccc(-c3nc4ccccc4s3)c(O)c2)c1`, the Potency is 14.1 µM (active).
On to `C/C(=C\CC/C(C)=C/CC[C@]1(C)CCc2cc(O)cc(C)c2O1)CC/C=C(\C)C(=O)O`, for which the Potency was 14.1 µM (active).
On to `Cc1ccccc1NC(=O)Nc1ccc(CN2C(=O)N([C@@H](CC(C)C)C(=O)N[C@@H](CC(=O)O)c3ccccc3)C(=O)C2(C)C)cc1`, for which the Potency was 7.08 µM (active).
With `CCCCCCCCc1ccc(CCC(N)(CO)CO)cc1`, the Potency was 10 µM (active).
With `O=C(O)CCc1ccc(-c2ccc(Cl)cc2)n1-c1cccc(C(F)(F)F)c1` the figure was 25.1 µM (active); with `O=c1c(O)c(-c2ccc(O)c(O)c2)oc2cc(O)ccc12`, “inactive”; with `O=C(O)c1ccc(S(=O)(=O)N(Cc2ccc(OC(F)(F)F)cc2)c2ncc(C(F)(F)F)cc2Cl)cc1`, 25.1 µM (active).
With `Cc1ccc(-n2[nH]c(C)c(N=Nc3cccc(-c4cccc(C(=O)O)c4)c3O)c2=O)cc1C` the figure was 14.1 µM (active); with `CCOC(=O)c1ccc(Nc2nc3ccccc3nc2NS(=O)(=O)c2ccc(Cl)cc2)cc1`, 7.94 µM (active); with `Oc1c(Cl)cc(Cl)c(Cl)c1Cc1c(O)c(Cl)cc(Cl)c1Cl`, 31.6 µM (active).
Next, `CCC(C)CCCCC(=O)NC(CCNCS(=O)(=O)O)C(=O)NC(C(=O)NC(CCNCS(=O)(=O)O)C(=O)NC1CCNC(=O)C(C(C)O)NC(=O)C(CCNCS(=O)(=O)O)NC(=O)C(CCNCS(=O)(=O)O)NC(=O)C(CC(C)C)NC(=O)C(CC(C)C)NC(=O)C(CCNCS(=O)(=O)O)NC1=O)C(C)O` (stereo unspecified): “inactive”; `CCC(=O)O[C@H]1[C@H](O[C@@H]2[C@@H](C)[C@H](O[C@H]3C[C@@](C)(OC)[C@@H](O)[C@H](C)O3)[C@@H](C)C(=O)O[C@H](CC)[C@@](C)(O)[C@H](O)[C@@H](C)C(=O)[C@H](C)C[C@@]2(C)O)O[C@H](C)C[C@@H]1N(C)C`: 35.5 µM (active).
Regarding `COc1cc(Nc2nc3ccccc3nc2NS(=O)(=O)c2ccc(NC(=O)c3ccc(OC)c(C)c3)cc2)cc(OC)c1`, the Potency is 6.31 µM (active).
Turning to `CC(=O)N1c2ccc(-c3ccc(C(=O)O)cc3)cc2C(Nc2ccc(Cl)cc2)CC1C` (stereo unspecified), the Potency is 1 µM (active).
With `O=C(O)c1cc(N(Cc2ccc(C3CCCCC3)cc2)C(=O)c2ccc(Oc3ccccc3)cc2)ccc1O` the figure was 35.5 µM (active); with `CC(C)c1cccc2c(-c3ccccc3)cc(-c3ccc(-c4ccc(C(=O)O)cc4)[nH]3)nc12`, 25.1 µM (active); with `C[C@H](NC(=O)C(=O)Nc1ccccc1C(C)(C)C)C(=O)N[C@@H](CC(=O)O)C(=O)COc1c(F)c(F)cc(F)c1F`, “inactive”.
On to `O=C(Nc1ccc(S(=O)(=O)N2CCOCC2)cc1)c1cc(Cl)ccc1NS(=O)(=O)c1ccc(Cl)s1`, for which the Potency is 15.8 µM (active).
With `CC1(C(=O)O)NCCc2cc(O)c(O)cc21` (stereo unspecified), the Potency result is “inactive”.
Next, `C/C=C/C=C/C=C/C(=O)O[C@@H]1[C@@H](OC)C2=C(C(=O)N(C(CCC(=O)O)C(=O)O)C2)[C@@]2(C)CCCC(C)(C)[C@H]12` (stereo partly specified): “inactive”; `N#Cc1c(O)c2c(-c3ccc(-c4ccccc4O)cc3)csc2[nH]c1=O`: “inactive”.
